Data as given in PubChem BioAssay (Tox21).
Several values for one entry are separate records, joined by “and”; a condition that tells them apart may be missing. Equal entries are not always repeated. Records with an inconclusive call do not appear. Some compounds were tested as several samples or in several runs, with calls that do not always agree. Activity calls are given as the source filed them. Calls come from the whole dose curve; as a rule, active = well fitted curve in the direction sought with a large enough effect in the repeat runs; inconclusive = weak or mixed curves; inactive = no such curve, though single readings can be large; an effect the other way counts as inactive or inconclusive.

Tests used:
[1] = A CellTox Green Cytotoxicity Assay to monitor cytotoxicity in HepG2 cells - 0 hour (AID 1224882); note: nearly all actives have a fitted effect of over 35% in size; note: potency is the fitted concentration of half-maximal effect
How it was run: (§1)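 HepG2 cells were seeded together with the CellTox Green dye at 600 cells/well, left 5 h at 37 C/5% CO2, then given compounds in DMSO. Fluorescence from dye bound to dead-cell DNA was read repeatedly over 40 h of treatment at 37 C.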

[2] = A CellTox Green Cytotoxicity Assay to monitor cytotoxicity in HepG2 cells - 32 hour (AID 1224883); note: nearly all actives have a fitted effect of over 50% in size; note: potency is the fitted concentration of half-maximal effect
How it was run: as §1

[3] = A CellTox Green Cytotoxicity Assay to monitor cytotoxicity in HEK293 cells - 8 hour (AID 1224884); note: nearly all actives have a fitted effect of over 35% in size; note: potency is the fitted concentration of half-maximal effect
How it was run: (§2)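 HEK293 cells premixed with CellTox Green dye were seeded at 600 cells/well and left 5 h at 37 C/5% CO2 before pin transfer of 23 nL compound in DMSO. Fluorescence from dye bound to dead-cell DNA was read during 40 h treatment.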

[4] = qHTS RealTime-Glo MT Cell Viability Assay in HepG2 cells - 16 hour (AID 1224885); note: nearly all actives have a fitted effect of over 50% in size; note: potency is the fitted concentration of half-maximal effect
How it was run: (§3)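 Compound treatment began 5 h after plating HepG2 cells (600/well) with NanoLuc luciferase and prosubstrate. Plates stayed at 37 C for 40 h; luminescence was captured at six time points, 0 h through 40 h.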

[5] = qHTS RealTime-Glo MT Cell Viability Assay in HEK293 cells - 24 hour (AID 1224886); note: nearly all actives have a fitted effect of over 50% in size; note: potency is the fitted concentration of half-maximal effect; for activity change, negative = cytotoxicity: top concentration of the series differs between compounds
How it was run: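 Quantitative high-throughput screen of the Tox21 10K library in HEK293: cells and RealTime-Glo reagents plated together, compound added at 5 h, luminescence monitored through 40 h at 37 C.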

[6] = qHTS RealTime-Glo MT Cell Viability Assay in HEK293 cells - 8 hour (AID 1224887); note: nearly all actives have a fitted effect of over 50% in size; note: potency is the fitted concentration of half-maximal effect; for activity change, negative = cytotoxicity: top concentration of the series differs between compounds
How it was run: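 HEK293 cells mixed with RealTime-Glo reagents (NanoLuc plus cell-permeant prosubstrate) at 600 cells/well, preincubated 5 h at 37 C/5% CO2, then given 23 nL compound in DMSO. Nonlytic luminescence from viable cells was read at 0, 8, 16, 24, 32 and 40 h.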

[7] = A CellTox Green Cytotoxicity Assay to monitor cytotoxicity in HEK293 cells - 16 hour (AID 1224888); note: nearly all actives have a fitted effect of over 35% in size
How it was run: as §2

[8] = qHTS RealTime-Glo MT Cell Viability Assay in HepG2 cells - 0 hour (AID 1224889); note: nearly all actives have a fitted effect of over 50% in size
How it was run: as §3

[9] = A CellTox Green Cytotoxicity Assay to monitor cytotoxicity in HepG2 cells - 8 hour (AID 1224890); note: nearly all actives have a fitted effect of over 45% in size; note: potency is the fitted concentration of half-maximal effect
How it was run: as §1

[10] = A CellTox Green Cytotoxicity Assay to monitor cytotoxicity in HEK293 cells - 32 hour (AID 1224881); note: nearly all actives have a fitted effect of over 40% in size; note: potency is the fitted concentration of half-maximal effect
How it was run: as §2
% is set by controls: 0 for no effect and ±100 for the full control effect.

O=[N+]([O-])/C=C/c1ccccc1
active: Potency [2] 17.7 µM | Potency [4] 49.8 µM and 21.9 µM | Potency [5] 6.27 µM and 13.8 µM | Potency [6] 14 µM and 15.5 µM
inactive: Potency [1] | Potency [3] | Potency [7] | outcome [8]

CC(C)CCON=O
inactive: Potency [1] | Potency [2] | Potency [3] | Potency [4] | Potency [5] | Potency [6] | outcome [8] | Potency [9]

COc1ccc(C(=O)c2c(C)n(CCN3CCOCC3)c3ccccc23)cc1
active: Potency [1] 0.952 µM | Potency [9] 1.07 µM
inactive: Potency [10] | Potency [3] | Potency [4] | Potency [6] | Potency [7] | outcome [8]

CCCBr
inactive: Potency [10] | Potency [1] | Potency [2] | Potency [4] | Potency [5] | Potency [6] | outcome [8] | Potency [9]

CCC1(CC)C(=O)NC(=O)NC1=O
inactive: Potency [10] | Potency [1] | Potency [4] | Potency [5] | Potency [6] | Potency [7] | outcome [8] | Potency [9]

CC(C)(C)c1ccc(CCOc2ncnc3ccccc23)cc1
inactive: Potency [10] | Potency [1] | Potency [3] | Potency [4] | Potency [5] | Potency [6] | outcome [8] | Potency [9]

CCCC[P+](CC)(CCCC)CCCC (tested in a mixture with another compound)
inactive: Potency [1] | Potency [2] | Potency [4] | Potency [6] | outcome [8] | Potency [9]

O=CC=O
inactive: Potency [10] | Potency [1] | Potency [2] | Potency [4] | Potency [5] | Potency [6] | Potency [7] | outcome [8] | Potency [9]

CCCCC(CC)COC(=O)c1c(Br)c(Br)c(Br)c(Br)c1C(=O)OCC(CC)CCCC (stereo not drawn)
inactive: Potency [10] | Potency [1] | Potency [2] | Potency [4] | Potency [5] | Potency [6] | outcome [8] | Potency [9]

CCC(=O)O[C@@H]1C=C2CCC3C(CCC4(C)C3CC[C@@H]4OC(=O)CC)C2CC1 (stereo partly drawn)
inactive: Potency [1] | Potency [2] | Potency [3] | Potency [4] | Potency [5] | Potency [7] | outcome [8]

O=C(NC(=O)c1cc(F)c(F)cc1Cl)Nc1cc(F)ccc1N1CCC(C(=O)O)CC1
inactive: Potency [10] | Potency [2] | Potency [3] | Potency [4] | Potency [5] | Potency [6] | Potency [7] | outcome [8]

CCCN(CCOc1c(Cl)cc(Cl)cc1Cl)C(=O)n1ccnc1
active: Potency [5] 22.3 µM and 27.5 µM | Potency [6] 44.6 µM and 27.5 µM
inactive: Potency [10] | Potency [1] | Potency [4] | Potency [7] | Potency [9]

CC(Cc1ccccc1)NCc1ccccc1Cl (stereo not drawn)
inactive: Potency [1] | Potency [2] | Potency [3] | Potency [4] | Potency [5] | Potency [6] | Potency [7] | outcome [8] | Potency [9]

CC(C)CCCCCCCOC(=O)c1ccccc1C(=O)OCCCCCCCC(C)C
inactive: Potency [10] | Potency [1] | Potency [2] | Potency [4] | Potency [5] | Potency [6] | outcome [8] | Potency [9]

CCOP(=S)(OCC)Oc1ccc(S(C)=O)cc1 (stereo not drawn)
inactive: Potency [10] | Potency [1] | Potency [2] | Potency [4] | Potency [5] | Potency [6] | Potency [7] | Potency [9]

CCCCOC(=O)CCC(=O)OCCCC
inactive: Potency [10] | Potency [1] | Potency [3] | Potency [4] | Potency [5] | Potency [6] | Potency [7] | outcome [8] | Potency [9]

CN(C)N
inactive: Potency [1] | Potency [4] | Potency [5] | Potency [6] | outcome [8] | Potency [9]

C=CCc1ccc(OC(=O)Cc2ccccc2)c(OC)c1
inactive: Potency [10] | Potency [1] | Potency [3] | Potency [4] | Potency [6] | Potency [7] | outcome [8] | Potency [9]

Nc1c(Br)cc(Br)c2c1C(=O)c1ccccc1C2=O
inactive: cytotoxicity increase [10] -1.22% [at 15.8 µM] | cytotoxicity [1] -4.24% [at 15.8 µM] | cytotoxicity increase [2] -5.33% [at 15.8 µM] | activity change, negative = cytotoxic [4] -7.09% [at 15.8 µM] | activity change [7] -11% [at 15.8 µM, stronger effect = higher value] | activity change, negative = cytotoxicity [8] -16.3% [at 15.8 µM] | cytotoxicity increase [9] -5.92% [at 15.8 µM]

O=C(CCl)CCl
inactive: Potency [1] | Potency [4] | Potency [6] | Potency [7] | outcome [8] | Potency [9]
active: Potency [2] 22.7 µM | Potency [5] 18 µM and 19.5 µM

C=CCN1C[C@H](C)N([C@H](c2ccc(C(=O)N(CC)CC)cc2)c2cccc(OC)c2)C[C@H]1C
inactive: Potency [1] | Potency [3] | Potency [4] | Potency [6] | Potency [7] | outcome [8] | Potency [9]

CCCN(CCC)C(=O)Cc1c(-c2ccc(Cl)cc2)nc2ccc(Cl)cn12
active: Potency [5] 5.35 µM | Potency [6] 5.35 µM
inactive: Potency [10] | Potency [1] | Potency [3] | Potency [4] | Potency [7] | outcome [8] | Potency [9]

COP(=O)(OC)OC(Br)C(Cl)(Cl)Br (stereo not drawn)
inactive: Potency [10] | Potency [1] | Potency [2] | Potency [4] | Potency [6] | Potency [7] | outcome [8] | Potency [9]

O=C1c2ccccc2C(=O)N1SC(Cl)(Cl)Cl
inactive: Potency [1] | Potency [7] | outcome [8] | Potency [9]
active: Potency [10] 21.6 µM and 8.71 µM | Potency [2] 24.2 µM and 12.3 µM | Potency [4] 19.5 µM | Potency [5] 5.42 µM and 6.16 µM

OCC1CO1 (stereo not drawn)
44.4 µM (active) and inactive: Potency [3]
inactive: Potency [10] | Potency [4] | Potency [5] | Potency [6] | Potency [7] | outcome [8]

C#C[C@]1(O)CC[C@H]2[C@@H]3CCC4=CC(=O)CCC4=C3C=C[C@@]21CC
inactive: Potency [10] | Potency [1] | Potency [3] | Potency [4] | Potency [6] | Potency [7] | outcome [8] | Potency [9]

CC(=O)OC(c1ccccc1)C(Cl)(Cl)Cl (stereo not drawn)
inactive: Potency [4] | Potency [5] | Potency [6] | outcome [8]
active: Potency [10] 19.5 µM | Potency [2] 24.5 µM | Potency [3] 19.5 µM | Potency [9] 24.5 µM

COc1cc(CC(C)N)c(OC)cc1Br (stereo not drawn)
inactive: Potency [10] | Potency [1] | Potency [4] | Potency [5] | Potency [6] | outcome [8] | Potency [9]

COc1cc(C[C@@H](C)N)c(OC)cc1Br
inactive: Potency [10] | Potency [1] | Potency [3] | Potency [4] | Potency [5] | Potency [6] | Potency [7] | Potency [9]

O=C(Cc1ccccc1)c1ccccc1
inactive: Potency [10] | Potency [1] | Potency [2] | Potency [4] | Potency [5] | Potency [6] | outcome [8]
